Reference: the supplement of paper PMC12282887
± gives the standard deviation of the averaged measurements.

Experiments:
Assay in all cases: promoter activity interaction Z-score (Lux/OD deviation from empty-vector control); higher = stronger promoter induction by the compound
[1] = tested on: E. coli BW25113 acrABp lux reporter
Procedure, shortened: (§1)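 OD600 and luminescence of E. coli BW25113 reporter cultures (40 µl LB Lennox, 384-well plates, 37°C) were measured every 30 min for 12 h. Integration ran over 0–8 h for wild type or 1–9 h for deletion strains, and wells with growth below 10% of the median were dropped. The score is the Z-transformed residual of growth-normalised luminescence fitted against a control.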

[2] = tested on: E. coli BW25113 marRABp lux reporter
Procedure, shortened: as §1

[3] = tested on: E. coli BW25113 micFp lux reporter
Procedure, shortened: as §1

[4] = tested on: E. coli BW25113 ompFp lux reporter
Procedure, shortened: as §1

[5] = tested on: E. coli BW25113 robp lux reporter
Procedure, shortened: as §1

[6] = tested on: E. coli BW25113 soxSp lux reporter
Procedure, shortened: as §1

[7] = tested on: E. coli BW25113 tolCp lux reporter
Procedure, shortened: as §1

[8] = 0.0012 µg/ml, genetic background: wild type
[9] = 0.0012 µg/ml, genetic background: ΔmarA
[10] = 0.0012 µg/ml, genetic background: Δrob
[11] = 0.0012 µg/ml, genetic background: ΔsoxS
[12] = 0.0024 µg/ml, genetic background: wild type
[13] = 0.0024 µg/ml, genetic background: ΔmarA
[14] = 0.0024 µg/ml, genetic background: Δrob
[15] = 0.0024 µg/ml, genetic background: ΔsoxS
[16] = 0.0048 µg/ml, genetic background: wild type
[17] = 0.0048 µg/ml, genetic background: ΔmarA
[18] = 0.0048 µg/ml, genetic background: Δrob
[19] = 0.0048 µg/ml, genetic background: ΔsoxS
[20] = 0.01 µg/ml, genetic background: wild type
[21] = 0.01 µg/ml, genetic background: ΔmarA
[22] = 0.01 µg/ml, genetic background: Δrob
[23] = 0.01 µg/ml, genetic background: ΔsoxS

CO/N=C(\C(=O)N[C@@H]1C(=O)N2C(C(=O)O)=C(COC(C)=O)CS[C@H]12)c1csc(N)n1 [Cefotaxime]
promoter activity interaction Z-score [1, 8]: -0.284 ± 0.025 | promoter activity interaction Z-score [1, 9]: 0.0868 ± 0.9 | promoter activity interaction Z-score [1, 10]: -0.103 ± 0.27 | promoter activity interaction Z-score [1, 11]: -0.098 ± 0.18 | promoter activity interaction Z-score [1, 12]: -0.0863 ± 0.2 | promoter activity interaction Z-score [1, 13]: -0.059 ± 0.93 | promoter activity interaction Z-score [1, 14]: 0.00639 ± 0.18 | promoter activity interaction Z-score [1, 15]: 0.118 ± 0.16 | promoter activity interaction Z-score [1, 16]: -0.23 ± 0.15 | promoter activity interaction Z-score [1, 17]: 0.42 ± 0.9 | promoter activity interaction Z-score [1, 18]: -0.311 ± 0.072 | promoter activity interaction Z-score [1, 19]: -0.148 ± 0.096 | promoter activity interaction Z-score [1, 20]: -0.274 ± 0.025 | promoter activity interaction Z-score [1, 21]: -1.6 ± 0.042 | promoter activity interaction Z-score [1, 22]: -0.154 ± 0.33 | promoter activity interaction Z-score [1, 23]: 0.212 ± 0.064 | promoter activity interaction Z-score [2, 8]: -0.109 ± 0.032 | promoter activity interaction Z-score [2, 9]: -0.16 ± 0.041 | promoter activity interaction Z-score [2, 10]: -0.227 ± 0.0043 | promoter activity interaction Z-score [2, 11]: -0.0693 ± 0.13 | promoter activity interaction Z-score [2, 12]: 0.0203 ± 0.031 | promoter activity interaction Z-score [2, 13]: -0.118 ± 0.093 | promoter activity interaction Z-score [2, 14]: 0.021 ± 0.12 | promoter activity interaction Z-score [2, 15]: -0.0591 ± 0.15 | promoter activity interaction Z-score [2, 16]: -0.2 ± 0.023 | promoter activity interaction Z-score [2, 17]: -0.394 ± 0.27 | promoter activity interaction Z-score [2, 18]: -0.171 ± 0.25 | promoter activity interaction Z-score [2, 19]: -0.214 ± 0.072 | promoter activity interaction Z-score [2, 20]: 0.0434 ± 0.19 | promoter activity interaction Z-score [2, 21]: -0.126 ± 0.0051 | promoter activity interaction Z-score [2, 22]: 0.448 ± 0.33 | promoter activity interaction Z-score [2, 23]: 0.448 ± 0.066 | promoter activity interaction Z-score [3, 8]: 0.00627 ± 0.0068 | promoter activity interaction Z-score [3, 9]: -0.0578 ± 0.08 | promoter activity interaction Z-score [3, 10]: 0.0368 ± 0.11 | promoter activity interaction Z-score [3, 11]: -0.0273 ± 0.11 | promoter activity interaction Z-score [3, 12]: -0.0766 ± 0.15 | promoter activity interaction Z-score [3, 13]: 0.0449 ± 0.11 | promoter activity interaction Z-score [3, 14]: 0.0295 ± 0.15 | promoter activity interaction Z-score [3, 15]: -0.18 ± 0.098 | promoter activity interaction Z-score [3, 16]: -0.0576 ± 0.36 | promoter activity interaction Z-score [3, 17]: -0.223 ± 0.19 | promoter activity interaction Z-score [3, 18]: 0.0329 ± 0.18 | promoter activity interaction Z-score [3, 19]: -0.198 ± 0.15 | promoter activity interaction Z-score [3, 20]: -0.5 ± 0.52 | promoter activity interaction Z-score [3, 21]: -0.278 ± 0.011 | promoter activity interaction Z-score [3, 22]: -0.0107 ± 0.074 | promoter activity interaction Z-score [3, 23]: -0.133 ± 0.077 | promoter activity interaction Z-score [4, 8]: -0.111 ± 0.025 | promoter activity interaction Z-score [4, 9]: -0.439 ± 0.11 | promoter activity interaction Z-score [4, 10]: -0.492 ± 0.1 | promoter activity interaction Z-score [4, 11]: 0.179 ± 0.43 | promoter activity interaction Z-score [4, 12]: 0.0538 ± 0.32 | promoter activity interaction Z-score [4, 13]: 0.191 ± 0.18 | promoter activity interaction Z-score [4, 14]: -0.287 ± 0.12 | promoter activity interaction Z-score [4, 15]: -0.23 ± 0.033 | promoter activity interaction Z-score [4, 16]: -0.24 ± 0.46 | promoter activity interaction Z-score [4, 17]: -0.537 ± 0.14 | promoter activity interaction Z-score [4, 18]: -0.409 ± 0.18 | promoter activity interaction Z-score [4, 19]: -0.158 ± 0.26 | promoter activity interaction Z-score [4, 20]: -0.753 ± 0.55 | promoter activity interaction Z-score [4, 21]: -2.18 ± 0.79 | promoter activity interaction Z-score [4, 22]: -0.598 ± 0.51 | promoter activity interaction Z-score [4, 23]: -2.53 | promoter activity interaction Z-score [5, 8]: -0.219 ± 0.23 | promoter activity interaction Z-score [5, 9]: -0.756 ± 0.2 | promoter activity interaction Z-score [5, 10]: -0.209 ± 0.28 | promoter activity interaction Z-score [5, 11]: -0.0836 ± 0.31 | promoter activity interaction Z-score [5, 12]: -0.0844 ± 0.072 | promoter activity interaction Z-score [5, 13]: 0.0702 ± 0.056 | promoter activity interaction Z-score [5, 14]: 0.0668 ± 0.073 | promoter activity interaction Z-score [5, 15]: -0.0496 ± 0.19 | promoter activity interaction Z-score [5, 16]: 0.227 ± 0.29 | promoter activity interaction Z-score [5, 17]: -0.466 ± 0.095 | promoter activity interaction Z-score [5, 18]: 0.0502 ± 0.2 | promoter activity interaction Z-score [5, 19]: -0.0174 ± 0.097 | promoter activity interaction Z-score [5, 20]: -1.42 ± 0.066 | promoter activity interaction Z-score [5, 21]: -2.06 ± 1.6 | promoter activity interaction Z-score [5, 22]: -1.76 ± 0.19 | promoter activity interaction Z-score [5, 23]: -2.39 ± 0.34 | promoter activity interaction Z-score [6, 8]: 0.251 ± 0.06 | promoter activity interaction Z-score [6, 9]: -0.00348 ± 0.14 | promoter activity interaction Z-score [6, 10]: 0.17 ± 0.16 | promoter activity interaction Z-score [6, 11]: 0.0148 ± 0.24 | promoter activity interaction Z-score [6, 12]: 0.182 ± 0.044 | promoter activity interaction Z-score [6, 13]: 0.121 ± 0.06 | promoter activity interaction Z-score [6, 14]: 0.225 ± 0.25 | promoter activity interaction Z-score [6, 15]: 0.066 ± 0.3 | promoter activity interaction Z-score [6, 16]: -0.0447 ± 0.15 | promoter activity interaction Z-score [6, 17]: -0.225 ± 0.1 | promoter activity interaction Z-score [6, 18]: -0.0284 ± 0.17 | promoter activity interaction Z-score [6, 19]: -0.179 ± 0.2 | promoter activity interaction Z-score [6, 20]: -0.209 ± 0.042 | promoter activity interaction Z-score [6, 21]: -0.312 ± 0.071 | promoter activity interaction Z-score [6, 22]: -0.223 ± 0.19 | promoter activity interaction Z-score [6, 23]: 0.193 ± 0.17 | promoter activity interaction Z-score [7, 8]: 0.0259 ± 0.64 | promoter activity interaction Z-score [7, 9]: 0.293 ± 0.38 | promoter activity interaction Z-score [7, 10]: -0.312 ± 0.38 | promoter activity interaction Z-score [7, 11]: -0.0825 ± 0.76 | promoter activity interaction Z-score [7, 12]: 0.373 ± 1.2 | promoter activity interaction Z-score [7, 13]: 0.241 ± 0.74 | promoter activity interaction Z-score [7, 14]: -0.132 ± 1.1 | promoter activity interaction Z-score [7, 15]: -0.287 ± 1.4 | promoter activity interaction Z-score [7, 16]: 0.132 ± 0.29 | promoter activity interaction Z-score [7, 17]: -0.365 ± 0.46 | promoter activity interaction Z-score [7, 18]: -0.311 ± 0.89 | promoter activity interaction Z-score [7, 19]: 0.17 ± 0.82 | promoter activity interaction Z-score [7, 20]: -0.425 ± 1.4 | promoter activity interaction Z-score [7, 21]: -0.436 ± 0.19 | promoter activity interaction Z-score [7, 22]: 0.622 ± 1.5 | promoter activity interaction Z-score [7, 23]: -0.234 ± 0.026
